Laboratory results taken from PubChem BioAssay AID777 (Sanford-Burnham Center for Chemical Genomics, 2007).
The whole screen tested about 96,000 compounds, of which about 19,000 (20%) were called active.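 The calls were made as follows: active = blocking of liver enzyme CYP2C9 beyond about 50% at 5 µM (limit read from the data); inactive = the rest.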 A selection follows.

target: Cytochrome P450 2C9 (Homo sapiens) (UniProt P11712); test: blockers of cytochrome P450 2C9 activity – biochemical, luminescence, ADME assay, primary screen (AID 777); conditions: CYP2C9 Supersomes, luciferin-H conversion, at 5 µM, hits give high values
Sequence (P11712 whole entry, looked up): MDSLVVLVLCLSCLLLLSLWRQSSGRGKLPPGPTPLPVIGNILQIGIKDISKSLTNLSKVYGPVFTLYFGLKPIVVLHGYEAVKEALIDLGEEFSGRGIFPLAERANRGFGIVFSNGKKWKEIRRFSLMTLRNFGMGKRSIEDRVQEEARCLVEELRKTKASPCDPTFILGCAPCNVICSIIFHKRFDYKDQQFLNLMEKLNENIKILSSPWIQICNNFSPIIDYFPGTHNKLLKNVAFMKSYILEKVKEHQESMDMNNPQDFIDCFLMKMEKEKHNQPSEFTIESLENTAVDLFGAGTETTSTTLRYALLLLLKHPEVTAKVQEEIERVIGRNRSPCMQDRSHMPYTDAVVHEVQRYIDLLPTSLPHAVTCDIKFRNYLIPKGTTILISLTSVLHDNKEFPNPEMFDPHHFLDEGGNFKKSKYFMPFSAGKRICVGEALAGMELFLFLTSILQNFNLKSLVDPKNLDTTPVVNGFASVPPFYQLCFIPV

inhibition, inactive:
CC1=C(C(N)=O)C(c2sccc2C)n2nnnc2N1 (configuration not stated) -4.8%
O=C(C1CCN(S(=O)(=O)c2cnc[nH]2)CC1)N1CCN(Cc2ccc3c(c2)OCO3)CC1 9.3%
CC(=O)c1sc(NC(=O)c2cccc3ccccc23)nc1C -22.6%
CC(CC(=O)Nc1cc(C(F)(F)F)ccc1Cl)c1ccccc1 (configuration not stated) -141%
CCn1ncc(C2=NOC(C(=O)N3CCN(c4ccccc4)CC3)C2)c1C (configuration not stated) -12.4%
Fc1ccccc1OCCSc1nc2ccccc2o1 21.5%
CC1=Nn2c(nnc2-c2ccccc2)SC1 -4.9%
COCCNC(=S)c1ccc(OC)cc1 -13.3%
Cc1cccc2cc(CN(Cc3cccs3)C(c3nnnn3C3CCCC3)C(C)C)c(=O)[nH]c12 (configuration not stated) -38.3%
CN1CCC2(CC1)NC(=O)NC2=O -9.5%
Cc1cc(=O)oc2cc(OC(C)C(=O)Nc3ccc(N4CCOCC4)cc3)ccc12 (configuration not stated) -6.3%
Cn1c(-c2ccc(F)cc2)cnc1SCC(=O)NCc1ccco1 9.5%
O=C(Nc1cccc(Cl)c1)Nc1nnc(-c2ccccc2)o1 8.9%
COc1ccc(C(=O)N(Cc2ccc(N(C)C)cc2)C2CCS(=O)(=O)C2)cc1 (configuration not stated) -2.3%
CCOCCn1c(C(C)C)nc2ccccc21 5.1%
C=CCOc1ccc(Cl)cc1CNCCCN1CCOCC1 9.4%
COc1cccc(N(CC(=O)Nc2cccc(F)c2)S(C)(=O)=O)c1 45.4%
Cc1ccc2nc(SC(C)C(=O)NCc3ccco3)[nH]c2c1 (configuration not stated) 44.2%
Cc1ccc(NC(=O)Nc2ccc3oc(C)nc3c2)cc1 8.7%
O=C(CNCCO)NC12CC3CC(CC(C3)C1)C2 -6%
S=C(NCCC1=CCCCC1)Nc1ccccc1 14.4%
CC1(C)Cc2c(sc3nc(SCC(=O)NCc4ccccc4)n(-c4ccccc4)c(=O)c23)CS1 -0.2%
COc1ccc(C2C3=C(OC(C)=O)c4ccccc4C3=Nc3c2c(=O)n(C)c(=O)n3C)cc1 (configuration not stated) 7.6%
COCCCn1c2nc3ccccc3nc2c2c(=O)n(Cc3ccc(Cl)cc3)c(C)nc21 20.5%
COc1ccccc1-c1cc(C(=O)NCCCn2ccnc2)no1 -25.8%
O=C(Nc1ccc2c(c1)OCCO2)C1CCCN(c2ncccn2)C1 (configuration not stated) -3.8%
COC(=O)c1cnn2c(C(F)(F)F)cc(-c3ccco3)nc12 -10.8%
Cc1cc(NC(=O)Cn2nc(C(F)(F)F)c3c2CCCC3)no1 14.9%
CCOC(=O)CNC(=O)CSc1nnc(COc2ccc(Cl)cc2)n1CC 19.6%
COc1ccc(/C=N/Nc2nc3ccccc3c(=O)[nH]2)cc1 9.9%
COc1ccc(OCC(=O)N2CCN(C(=O)COc3ccccc3)CC2)cc1 -2.8%
CCC(=O)c1c[nH]c(C(=O)NCC2CCCO2)c1 (configuration not stated) -7%
CC1(C)COC(c2cccn2Cc2ccccc2Cl)=N1 13.6%
Cc1cc2nc(C)n(CCCNC(=O)Nc3ccccc3)c2cc1C 44.6%
CCS(=O)(=O)n1nc(-c2ccc(OC)cc2)nc1SC 42.2%
O=C(/C=C/Sc1ncn[nH]1)c1ccc(Cl)cc1 10.9%
COC(=O)CN1C(=O)C(O)=C(C(C)=O)C1c1ccc([N+](=O)[O-])cc1 (configuration not stated) 3.5%
COc1ccc(S(=O)(=O)N2CCC(C(=O)N3CCOCC3)CC2)cc1OC 43.3%
CCCCCOC(=O)NCCOC(=O)Nc1ccc(C(=O)OCC)cc1 48%
CN1CCN(CCCNC(=O)c2cc3c(=O)oc4ccccc4c3s2)CC1 -15.9%
CCc1ccc(/C=N/NC(=O)c2ccc(OC3CCCC3)cc2)s1 -41.1%
COc1ccc(C(C(O)C(=O)c2c[nH]c3ccccc23)N2CCN(c3ccccc3)CC2)cc1 (configuration not stated) 26.9%
Cc1cc(C)n(-c2c(F)c(F)c(COC(=O)c3ccccc3)c(F)c2F)n1 2.6%
Cc1csc2ncc(C(=O)N(Cc3ccccc3)c3ccccn3)c(=O)n12 6.4%
CCN(CC)P(=O)(C(NC(=O)OC)C(F)(F)C(F)(F)C(F)(F)C(F)F)N(CC)CC (configuration not stated) 21%
Cc1cc(C(F)(F)F)nn1CC(=O)N1CCCC1 1%
CCCc1cc(=O)[nH]c(SCC(=O)c2cc(C)n(CCC)c2C)n1 5.3%
CCOc1cccc(-c2nnc3sc(COc4ccc(OC)cc4)nn23)c1 20.9%
CCOC(=O)Nc1ccc(NC(=O)OCC)cc1 -16.2%
COc1cccc(OC)c1OCCN1CCN(C(=O)c2ccco2)CC1 -24.9%
O=C(Nc1ccc2c(c1)nc1n2CCCCC1)c1cc(S(=O)(=O)N2CCOCC2)ccc1Cl 43.5%

inhibition, active:
Cc1ccc(-c2nc(CS(=O)CC(=O)NC3CCCC3)c(C)o2)cc1 (configuration not stated) 53%
CCOC(=O)C1=C(C)Nc2sc(C(=O)c3ccc(Br)cc3)c(N)c2C1c1ccc(C(=O)OC)cc1 (configuration not stated) 91.9%
c1ccc(-c2nnc(SCc3nc4ccccc4[nH]3)o2)cc1 50.9%
Cc1cccc2cc(CN(Cc3nnnn3Cc3ccccc3)C3CCCC3)c(=O)[nH]c12 91.5%
Oc1c(C(c2cccs2)N2CCN(c3ccc(F)cc3)CC2)sc2ncnn12 (configuration not stated) 79.2%
O=C(Nc1ccn(Cc2ccccc2F)n1)c1ccc(COc2ccc(Cl)cc2Cl)o1 92.6%
CCN(CC)S(=O)(=O)c1ccc2nc(CSc3nnnn3-c3ccc(O)cc3)[nH]c2c1 97.3%
Cc1ccccc1C(=O)N1CCC(C(=O)Nc2ccc(S(=O)(=O)N(C)C(C)C)cc2)CC1 61.2%
Cc1[nH]n(-c2cccc(Cl)c2)c(=O)c1/C=N/n1c(C)nc2ccccc2c1=O 70.7%
O=C(Nc1ccccc1N1CCN(c2ccccc2)CC1)c1cccc(F)c1 81.1%
CCOC(=O)c1cnc(-c2ccccc2)nc1Oc1ccc(C)cc1 65.7%
